TLR9-MyD88 inh: inhibitors of TLR9-MyD88 association in cells, primary screen, cell-based, CHO, BLA complementation, fluorescence | Toll-like receptor 9 (Homo sapiens) + Myeloid differentiation primary response protein … | CCF4 FRET ratio | inhibition, % at 4.98 µM | 0.21% of 340,000 active | AID 504734, 2011;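 active = inhibition above the mean over all tested compounds plus 3 SD, cut at about 21% in these data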;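 note: 0% = DMSO only wells and 100% = clavulanate BLA inhibitor control wells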
TLR4-MyD88 BLA: inhibitors of TLR4-MyD88 association in cells, primary screen, cell-based, HeLa CL3-4, BLA complementation, FRET ratio. inhibition, % at 8.4 µM. Toll-like receptor 4 (Homo sapiens) + Myeloid differentiation primary response protein …. HeLa CL3-4 TLR4/MyD88 BLA complementation. 0.18% of 200,000 active. AID 861, 2007; in the data active = inhibition above about 25%;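 note: 0% = vehicle and 100% = reference inhibitor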
GRK2 aptamer HTS: compounds blocking aptamer binding on GRK2 – biochemical, human GRK2, bead flow cytometry, HTS, primary screen; Beta-adrenergic receptor kinase 1 (Homo sapiens), P25098; FAM-aptamer displacement from GRK2; inhibition of aptamer binding, % at 10 µM; 0.59% of 330,000 active; AID 488847, 2010;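 active = inhibition of aptamer binding above 40%, roughly 3 SD of noise, on plates passing a quality check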;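 note: median bead fluorescence of bound FAM aptamer so fluorescent compounds give negative values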
Target sequence (P25098 whole entry, looked up): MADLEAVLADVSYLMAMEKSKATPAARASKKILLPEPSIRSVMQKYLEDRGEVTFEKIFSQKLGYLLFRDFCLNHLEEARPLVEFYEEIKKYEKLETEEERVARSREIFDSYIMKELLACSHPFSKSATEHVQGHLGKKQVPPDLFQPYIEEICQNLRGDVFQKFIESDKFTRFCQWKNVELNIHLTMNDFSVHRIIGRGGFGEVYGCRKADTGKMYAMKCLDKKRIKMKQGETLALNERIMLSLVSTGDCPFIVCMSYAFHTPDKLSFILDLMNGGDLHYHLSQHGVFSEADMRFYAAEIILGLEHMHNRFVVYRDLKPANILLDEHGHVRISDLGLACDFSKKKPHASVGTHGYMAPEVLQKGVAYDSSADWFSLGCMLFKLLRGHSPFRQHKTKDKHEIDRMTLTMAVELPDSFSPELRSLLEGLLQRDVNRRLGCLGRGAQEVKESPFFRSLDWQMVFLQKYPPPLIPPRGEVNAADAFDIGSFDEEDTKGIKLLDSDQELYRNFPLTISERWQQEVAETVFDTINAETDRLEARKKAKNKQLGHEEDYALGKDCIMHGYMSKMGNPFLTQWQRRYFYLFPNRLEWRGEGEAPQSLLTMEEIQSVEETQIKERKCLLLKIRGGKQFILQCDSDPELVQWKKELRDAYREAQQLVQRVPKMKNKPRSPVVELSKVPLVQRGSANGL
NOD2 RIPK2 PPI: NOD2-RIPK2 binding disruptors in cells, primary screen, fluorescence, CHO cells, BLA complementation; Receptor-interacting serine/threonine-protein kinase 2 (Homo sapiens), O43353; CCF4 ratio; inhibition, % at 4.98 µM; 0.38% of 360,000 active; AID 624267, 2012; in the data active = inhibition above about 21%;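 note: 0% = vehicle only and 100% = reference blocker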
TMEM16A inh: TMEM16A chloride channel inhibitors, primary screen, cell-based, HTS | Anoctamin-1 (Mus musculus), Q8BHY3 | AID 588511, 2011 | normalized B-score (activity score, 25-100; higher = stronger inhibition) at 10 µM | HEK293 TMEM16A/YFP iodide influx fluorescence, ionomycin | 1.2% of 310,000 active;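 active = ratio plate-corrected score three or more library SD toward inhibition, starting fluorescence score within five deviations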;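 note: score derived from kinetic fluorescence span divided by baseline fluorescence per well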
TMEM16A act: TMEM16A chloride channel activators or potentiators, primary screen, cell-based, HTS; Anoctamin-1 (Mus musculus), Q8BHY3; HEK293 TMEM16A/YFP-H148Q/I152L, iodide quench fluorescence; active compounds read low; B-score at 10 µM; 0.3% of 340,000 active; AID 623877, 2012;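 active = fluorescence-ratio B-score plate-corrected deviation score at least 3 library SD below zero, with starting fluorescence score within 5 deviations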;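 note: channel opened by trigger with iodide after compound preincubation; score built on the fluorescence ratio of max minus min over baseline; more negative score means more quench and so TMEM16A activation or potentiation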
NOD2-RIPK2 conf: NOD2-RIPK2 binding disruptors, retest, confirmation, fluorescence, CHO cells, BLA complementation, triplicate | shares compounds with NOD2 RIPK2 PPI | CCF4 FRET | inhibition, % at 4.98 µM | 70% of 1,200 active;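 active = mean inhibition across replicates above a set limit taken from the earlier primary screen, cut at about 21% in these data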;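 note: 0% = DMSO-only wells and the high end = clavulanate BLA-blocked wells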
NOD2 BLA counter: counter-screen for NOD2-RIPK2 interaction inhibitors: BLA reporter; CHO BLA reporter, CCF4 FRET ratio, counterscreen; shares compounds with NOD2 RIPK2 PPI; 57% of 1,200 active; inhibition, % at 4.98 µM;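 active = mean inhibition above the low-control mean inhibition plus three low-control SD, cut at about 11% in these data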;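 note: 0% = DMSO only wells and 100% = clavulanate high control wells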
Active calls of the source: *; i = inactive; x = no result shown. Shown are actives, neighbours in structure and some others; about 2.2% of the full set was active somewhere.

SMILES	TLR9-MyD88 inh	TLR4-MyD88 BLA	GRK2 aptamer HTS	NOD2 RIPK2 PPI	TMEM16A inh	TMEM16A act	NOD2-RIPK2 conf	NOD2 BLA counter
COC(=O)CCNC(=O)c1ccc2nc(Cc3ccc(OC)c(OC)c3)oc2c1	9.2	x	0.0	21.5*	i	i	-2.9	0.3
O=C(NCCN1CCC(Cc2ccccc2)CC1)C1CCCN(S(=O)(=O)c2cnc[nH]2)C1 (centres undefined)	4.6	5.0	0.0	-9.0	i	i	x	x
Cc1cccn2c(=O)nc(SCC(=O)NCc3ccc4c(c3)OCO4)nc12	-4.1	x	4.0	-9.8	i	i	x	x
Cc1cc(S(=O)(=O)c2ccc(Cl)cc2)nc(S(=O)(=O)c2ccc(Cl)cc2)c1C#N	16.0	x	x	50.4*	x	x	68.3*	17.9*
O=[N+]([O-])c1c(NCCCO)cc(Sc2nc3ccccc3s2)c2nonc12	40.0*	12.3	2.0	91.9*	i	i	81.8*	29.3*
O=C1C(F)=CC(COC(c2ccccc2)(c2ccccc2)c2ccccc2)OC1n1cc(F)c(=O)[nH]c1=O (centres undefined)	-3.4	x	x	29.7*	x	-13.5*	58.4*	23.9*
CC(C)(C)NC(=O)C(CCc1ccccc1)n1c(=O)c(-c2cc3ccccc3[nH]2)nc2ccccc21 (centres undefined)	x	x	x	43.8*	x	x	40.3*	66.2*
Nc1c(S(=O)(=O)c2ccccc2)csc1C(=O)O	-12.2	1.8	4.0	43.7*	i	i	-8.0	-4.0
Cc1cccc(CS(=O)(=O)c2ncc(Cl)c(C(=O)Nc3c(C)cccc3C)n2)c1	8.0	x	0.0	67.3*	i	i	47.4*	-4.0
COc1cccc(N2CCN(c3ncnc4c3[nH]c3ccc(F)cc34)CC2C)c1 (centres undefined)	2.8	6.0	0.0	28.3*	100*	i	14.7	-0.5
COc1ccc2c(c1)cc1c(=O)n(CC(=O)NCCCN3CCOCC3)nc(C)n12	1.0	x	0.0	0.2	i	i	x	x
N#Cc1sc2nc(C3CC3)cc(-c3ccc(Cl)cc3)c2c1N	14.3	12.6	0.0	27.9*	i	i	19.1	25.0*
Cc1ccc(-c2cc(C(F)F)nc(S(C)(=O)=O)n2)cc1	14.7	4.5	1.0	23.0*	i	i	18.4	-1.7
O=C(Cn1ncc(Cl)c(Cl)c1=O)NC(=O)NC1CCCCC1	5.5	x	1.0	28.1*	x	i	46.7*	8.4
CCNc1nc(NC(C)C)nc(OCC)n1	-3.8	-1.7	1.0	-12.0	i	i	x	x
O=C1/C(=C\c2ccco2)SC(=S)N1C1CCCCC1	x	x	5.0	x	i	x	x	x
O=C(NCc1cccnc1)/C(=C/c1ccc(-c2ccc(Cl)cc2)o1)S(=O)(=O)c1ccccc1	7.8	-0.5	1.0	41.4*	i	i	35.7*	-2.9
CCCCN1C(=O)C(C(=O)OCC)CC2=C1CCCC2=O (centres undefined)	-6.2	x	x	1.1	x	x	x	x
O=C(N[C@@H]1CC[C@@H](CCNC(=O)C2CCOCC2)O[C@@H]1CO)c1ccncc1	x	x	x	-5.1	x	x	x	x
O=C(Nc1ccccc1C(=O)N1CCOCC1)c1ccc(F)cc1	0.6	-2.2	1.0	-2.1	i	i	x	x
CC1CC(C)CN(C(=O)CNS(=O)(=O)c2ccc(Br)s2)C1 (centres undefined)	2.2	-9.3	0.0	-9.3	i	i	x	x
O=C(Cn1ncc(Cl)c(Cl)c1=O)Nc1ccc2c(c1)OCO2	9.5	x	3.0	21.3*	x	i	24.8*	5.0
CC(=O)OC[C@]12CC[C@H]3[C@@](C)(CC[C@H]4C(C)(C)CCC[C@]34C)[C@@H]1CC(C1=CC(=O)OC1O)O2 (some centres undefined)	x	x	x	45.7*	x	x	49.1*	21.4*
CCOC(=O)N1N=C(c2ccc(C)cc2)CC1(O)C(F)(F)F (centres undefined)	-0.6	-0.2	0.0	-5.3	i	i	x	x
O=C(NCc1ccc(Cl)cc1)C1CCCCN1S(=O)(=O)c1ccccc1 (centres undefined)	-2.8	x	4.0	4.4	i	i	x	x
SMILES	TLR9-MyD88 inh	TLR4-MyD88 BLA	GRK2 aptamer HTS	NOD2 RIPK2 PPI	TMEM16A inh	TMEM16A act	NOD2-RIPK2 conf	NOD2 BLA counter
Cc1cc(-c2nc3cccnc3s2)ccc1NS(=O)(=O)c1ccc2c(c1)OCCO2	-16.5	-16.7	0.0	-21.8	i	i	x	x
COC(=O)c1cc2c(cc1NC(=O)CSCCc1ccccn1)OCO2	-2.8	-5.7	2.0	24.5*	i	i	3.7	-1.1
Cc1cccc2c(N=O)c(O)n(CCc3ccccc3)c12	15.7	x	0.0	25.9*	i	i	25.1*	13.8*
CC(C)C[C@@H](COCc1cccc(Cl)c1)N1CCN(C(=O)c2ccc(C(F)(F)F)cc2)CCC1=O	x	x	x	-9.7	x	x	x	x
Cc1ccc(OCC(=O)NNC(=O)C2CCN(c3ncnc4sc(C)c(C)c34)CC2)cc1	3.7	x	0.0	0.7	i	i	x	x
CCCn1cc(CN2CCC(n3nccc3NC(=O)c3ccc4c(c3)OCO4)CC2)c(C)n1	1.0	x	1.0	2.7	i	i	x	x
Cc1cccc(C)c1NC(=O)c1nc(S(=O)(=O)Cc2ccccc2)ncc1Cl	8.4	x	0.0	54.8*	i	i	47.9*	5.1
Fc1ccc(-[n+]2nc(Nc3ccccc3)sc2-c2c(Cl)cccc2Cl)cc1	18.1	x	2.0	52.7*	i	i	42.1*	15.8*
CCOC(=O)[C@]12CCC=C1N(Cc1cccc3ccccc13)C(=O)[C@H](CC(=O)N1CCCC1)C2	x	x	x	10.6	x	x	x	x
COc1cccc(Cn2c(C(C)n3c(-c4cnccn4)nc4ccccc43)nc3ccccc32)c1 (centres undefined)	x	x	x	3.9	x	x	x	x
O=C(O)Cc1ccc(N2N=C(c3ccccc3)CC2=O)cc1	x	x	x	1.9	x	x	x	x
COc1ccc(-c2cc(-c3cccs3)nc3sc(C#N)c(N)c23)cc1	13.4	17.1	7.0	44.7*	i	i	51.4*	68.6*
COCc1c(C(=O)OC)nnn1-c1ccc(C(F)(F)F)cc1[N+](=O)[O-]	-2.1	7.0	0.0	-6.5	i	i	x	x
